Test results from publication PMC5540273 (PLoS ONE, 2017).

These compounds were tested on FRK. Conditions: concentration: 1 μM, replicates: in singlicate; n = 1.
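Also: KINOMEscan kinase panel screen.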

Compound | %Inh [%]
FC(F)(F)c1ccc(/C=C/c2cncnc2Nc2ccc3[nH]c(Cc4ccccc4)nc3c2)cc1 [GW709199] | 10
CN(C)Cc1ccc(-c2ccc3c(Nc4ccc(Oc5ccccn5)cc4)ccnc3c2)o1 [GW567148] | 25
Cc1ccc(F)c(C(=O)Nc2cccc(-c3nn4ccccc4c3-c3ccnc(Nc4cccc(F)c4)n3)c2)c1F [GSK361061] | 86
Cc1occc1-c1ncc(OC[C@@H](N)Cc2c[nH]c3ccccc23)cc1-c1ccc2[nH]nc(C)c2c1.O=C(O)C(F)(F)F [GSK682037] | 57
CN(C)S(=O)(=O)c1cc(-c2ccc3nccc(-c4cccc(S(N)(=O)=O)c4)c3c2)cnc1N [GSK1669921] | 7
COCCOCCOc1cc2ncc3c4ccc(C#N)cc4[nH]c3c2cc1OC | 16
COc1cccc(C2=C(Nc3ccc(Cl)c(C(=O)O)c3)C(=O)NC2=O)c1 [SB-390769] | 32
Oc1cc(Nc2ccnc3cc(I)ccc23)ccc1F [GW552771] | 72
Cc1ccc(S(=O)(=O)Nc2ccc(Nc3nccc(Nc4cccc5[nH]ncc45)n3)cc2)cc1 [GSK581271] | 73
Cc1ccc(C(=O)N2CC[C@@H](O)C2)cc1-n1c(C)cc(OCc2ccc(F)cc2F)c(Br)c1=O | 14
COC(=O)Nc1nc2cc(Oc3ccc(NC(=O)Nc4cc(C(F)(F)F)ccc4F)cn3)ccc2[nH]1.Cl.Cl [GW681170] | 55
COc1cc(Nc2nccc(N3CCC(NC(=O)c4cc5ccccc5s4)C3)n2)cc(OC)c1OC (stereo not shown) [GSK1379760] | 9
O=C(Nc1cccc(-c2nn3ccccc3c2-c2ccnc(Nc3cccc(F)c3)n2)c1)c1c(F)ccc(F)c1Cl [GSK357952] | 76
O=C(Nc1ccccc1F)NC1CCN(c2ccnc(Nc3ccc(F)cc3)n2)CC1 [GSK1379800] | 0
O=c1[nH]cc(-c2ccc(N3CCOCC3)cc2)c2sc(-c3cn[nH]c3)cc12 [GSK2276055] | 0
COc1cccc(C(=O)Nc2cccc(Oc3ccc4nc(NC(=O)C5CC5)cn4n3)c2)c1 | 94.9
O=C(Nc1cccc(Oc2ccc3nc(NC(=O)C4CC4)cn3n2)c1)c1ccccc1C(F)(F)F | 30
NCCCC(NC(=O)c1cc(Br)c(-c2ccnc3[nH]ccc23)s1)c1ccccc1.O=C(O)C(F)(F)F.O=C(O)C(F)(F)F (stereo not shown) [GSK1287544] | 2
COC(=O)Nc1nc2ccc(Oc3ccc(NC(=O)Nc4cc(C(F)(F)F)ccc4F)cc3)cc2n1C.Cl [GW692089] | 69

Compound | %Inh [%]
COc1cc(Nc2nccc(-c3c(-c4cccc(NC(=O)c5c(F)cccc5F)c4)nn4ncccc34)n2)cc(OC)c1OC [GSK327238] | 96.9
CN1CCN(CCCNc2nccc(-c3c(-c4ccc(F)cc4)nn4cc(C(F)(F)F)ccc34)n2)CC1 [GW621581] | 5
Cc1ccc(C)c(NC(=O)NC2CCN(c3ccnc(Nc4ccc(F)cc4)n3)C2)c1 (stereo not shown) [GSK1379720] | 14
Cc1cccc(Nc2nc(N[C@H]3CCNC3)ncc2C(N)=O)c1.Cl [GSK2197149] | 15
COc1ccc(Nc2nccc(NCCNC(=O)c3cc4ccccc4s3)n2)cc1 [GSK1379896] | 0
Nc1ncc(-c2cccnc2)c2scc(-c3ccc4c(c3)CCN4C(=O)Cc3ccccc3)c12 [GSK683281] | 6
Cl.Cl.NCC(NC(=O)c1cc(-c2ccccc2)c(-c2ccnc3[nH]ccc23)s1)c1ccccc1 (stereo not shown) [GSK1321561] | 72
Nc1ncc(-c2ccc3nccc(-c4ccncc4)c3c2)cc1S(=O)(=O)N1CCOCC1 [GSK1627798] | 8
CCn1c(-c2nonc2N)nc2c(C#CC(C)(C)O)ncc(OCCCCN)c21.O=C(O)C(F)(F)F.O=C(O)C(F)(F)F [GSK507274] | 26
Nc1n[nH]c2cnc(-c3ccccc3)cc12 [SB-642124] | 10
Cl.c1ccc(-c2ccc3c(Nc4ccc5[nH]ncc5c4)ccnc3c2)nc1 [GW440137] | 0
Nc1ncnc2c1nc(-c1ccccc1)n2-c1ccccc1 [SKF-97293] | 0
Cn1cc(-c2ccc3c(c2)CCN3C(=O)Cc2cccc(Cl)c2)c2c(N)ncnc21 [GSK2606590] | 8
COc1cccc(-c2ccc3c(NC(=O)C4CC4)n[nH]c3n2)c1 [SB-710903] | 0
CC(=O)N1CCN(c2ccc(Nc3nccc(-c4sc(C(C)C)nc4-c4cccc(NS(=O)(=O)c5cccc(Cl)c5)c4)n3)cn2)CC1 [GSK1660437] | 70
CC(C)(C)c1ccc2nccc(Nc3cccc(O)c3)c2c1 [GW856795] | 84
COc1cc2c(cc1OCCN1CCNCC1)ncc1c3ccc(C#N)cc3[nH]c21 | 0
O=C(Nc1cccc(-c2nn3ncccc3c2-c2ccnc(Nc3ccccc3)n2)c1)c1c(F)cccc1F [GSK198271] | 89
